Assay results: PubChem BioAssay (NCI)
The panel holds about 79,000 compounds, 15% with a hit somewhere; the sample as a whole holds those more often. Calls of active or inactive are those of the source. Cut-off read from the data, not from the text of the source: active = growth inhibition above about 70%; inactive = the rest.

How the values were obtained:
[1] = NCI Yeast Anticancer Drug Screen. Data for the rad52 strain (AID 147);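 note: 0% = growth of vehicle-treated control cultures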; settings: S. cerevisiae rad52 mutant growth inhibition, stronger effect = higher value
Procedure, shortened: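 Inhibition of yeast growth, referenced to vehicle controls, was the measured output for a strain with defective DNA damage repair.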

[2] = NCI Yeast Anticancer Drug Screen. Data for the wt1 strain (AID 149);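 note: 0% = growth of vehicle-treated wt1 cultures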; settings: S. cerevisiae wt1 strain (SPY 50644) growth inhibition, stronger effect = higher value
Procedure, shortened: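 Yeast wt1 strain exposed to compounds; growth inhibition measured relative to vehicle-treated controls.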

[3] = NCI Yeast Anticancer Drug Screen. Data for the rad50EPP+ strain (AID 151);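 note: 0% = growth of vehicle-treated control cultures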; settings: S. cerevisiae rad50 mutant strain, stronger effect = higher value
Procedure, shortened: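 Genetically defined yeast (rad50EPP+, DNA damage repair alteration) is grown with compound, and inhibition of growth is expressed relative to vehicle-treated controls.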

[4] = NCI Yeast Anticancer Drug Screen. Data for the rad50 strain (AID 155);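 note: 0% = growth of vehicle-only cultures of the same strain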; settings: S. cerevisiae rad50 strain growth inhibition, stronger effect = higher value
Procedure, shortened: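 Yeast carrying a defined DNA repair defect were exposed to test compounds, and growth was compared with vehicle-treated controls to give percent inhibition.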

[5] = NCI Yeast Anticancer Drug Screen. Data for the mec2-1 strain (AID 157); settings: S. cerevisiae mec2-1 strain, stronger effect = higher value
Procedure, shortened: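 Each compound was tested on mec2-1 yeast, a strain altered in DNA damage repair or cell cycle control. Growth inhibition is reported relative to vehicle.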

[6] = NCI Yeast Anticancer Drug Screen. Data for the rad14 strain (AID 159);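 note: 0% = growth of vehicle-treated control cultures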; settings: S. cerevisiae rad14 strain growth inhibition, stronger effect = higher value
Procedure, shortened: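 Yeast cells carrying a defined DNA-repair defect were exposed to compounds, and growth inhibition was calculated relative to vehicle-treated control cultures.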

[7] = NCI Yeast Anticancer Drug Screen. Data for the sgs1 mgt1 strain (AID 161);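 note: 0% = growth of cultures given vehicle only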; settings: S. cerevisiae sgs1 mgt1 strain, stronger effect = higher value
Procedure, shortened: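 Test agents were incubated with a DNA-repair-mutant yeast strain. Growth was then read and compared against vehicle-treated controls.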

[8] = NCI Yeast Anticancer Drug Screen. Data for the CLN2oe strain (AID 163);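 note: 0% = growth of vehicle-only control cultures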; settings: S. cerevisiae CLN2oe strain, stronger effect = higher value
Procedure, shortened: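 First, the altered yeast strain was treated with each compound; second, its growth was measured; finally, inhibition was derived by comparison with vehicle controls.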

[9] = NCI Yeast Anticancer Drug Screen. Data for the cln2 rad14 strain (AID 165);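 note: 0% = growth equal to vehicle treated cultures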; settings: S. cerevisiae cln2 rad14 strain, stronger effect = higher value
Procedure, shortened: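 Test compounds were added to cln2 rad14 yeast cultures; inhibition of growth was then determined by comparison with vehicle treatment.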

[10] = NCI Yeast Anticancer Drug Screen. Data for the bub3 strain (AID 167); settings: S. cerevisiae bub3 mutant strain, stronger effect = higher value
Procedure, shortened: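 Compounds were applied to a genetically altered yeast strain carrying a cell-cycle control defect. Growth inhibition was scored against vehicle-treated controls.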

[11] = NCI Yeast Anticancer Drug Screen. Data for the mlh1 strain (AID 171);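 note: 0% = growth of vehicle-treated control cultures of the same strain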; settings: S. cerevisiae mlh1 strain growth inhibition, stronger effect = higher value
Procedure, shortened: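 Inhibition values reflect reduced yeast growth in the presence of compound, referenced to vehicle controls, using a strain chosen for its alteration in DNA repair or cell cycle control.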

[12] = NCI Yeast Anticancer Drug Screen. Data for the sgs1 strain (AID 173);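 note: 0% = growth of vehicle-only control cultures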; settings: S. cerevisiae sgs1 mutant, stronger effect = higher value
Procedure, shortened: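 Vehicle-treated cultures served as reference for growth inhibition of a yeast strain altered in DNA damage repair or cell cycle control after compound exposure.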

[13] = NCI Yeast Anticancer Drug Screen. Data for the mlh1 rad18 strain (AID 175); settings: S. cerevisiae mlh1 rad18 strain growth inhibition, stronger effect = higher value
Procedure, shortened: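 Inhibition values reflect reduced growth of mutant yeast versus vehicle-treated controls following compound exposure; the mutations affect DNA damage repair.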

[14] = NCI Yeast Anticancer Drug Screen. Data for the rad18 strain (AID 177); settings: S. cerevisiae rad18 mutant growth inhibition, stronger effect = higher value
Procedure, shortened: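 Steps: expose repair-mutant yeast to compound; measure growth; express as inhibition relative to vehicle control.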

[15] = NCI Yeast Anticancer Drug Screen. Data for the wt2 strain (AID 169);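 note: 0% = growth of vehicle-treated yeast cultures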; settings: S. cerevisiae wt2 strain growth inhibition, stronger effect = higher value
Procedure, shortened: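 The panel's yeast strains carry defined changes in DNA repair or cell cycle genes. Each strain is grown with compound, and growth loss is scored relative to vehicle.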

[16] = at 5.0 µM (retest, dose inferred, filed as 0.5)
[17] = at 50.0 µM (retest, dose inferred, filed as 5.0)

Measured: growth inhibition

O=C1C=CC(=O)N1c1ccc(Br)cc1Cl
active: [1]; at 1.2 µM 91% | [1]; at 3.7 µM 101% | [1]; at 11.0 µM 99% | [1]; at 33.0 µM 99% | [1]; at 100.0 µM 99% | [2]; at 1.2 µM 95% | [2]; at 3.7 µM 101% | [2]; at 11.0 µM 99% | [2]; at 33.0 µM 99% | [2]; at 100.0 µM 98% | [3]; at 1.2 µM 90% | [3]; at 3.7 µM 102% | [3]; at 11.0 µM 100% | [3]; at 33.0 µM 99% | [3]; at 100.0 µM 99% | [4]; at 1.2 µM 99% | [4]; at 3.7 µM 101% | [4]; at 11.0 µM 100% | [4]; at 33.0 µM 100% | [4]; at 50.0 µM 92.2% | [4]; at 100.0 µM 99% | [5]; at 1.2 µM 97% | [5]; at 3.7 µM 101% | [5]; at 11.0 µM 100% | [5]; at 33.0 µM 99% | [5]; at 50.0 µM 93.7% | [5]; at 100.0 µM 99% | [6]; at 1.2 µM 99% | [6]; at 3.7 µM 102% | [6]; at 11.0 µM 100% | [6]; at 33.0 µM 100% | [6]; at 100.0 µM 100% | [7]; [16] 101% | [7]; [17] 98% | [8]; at 3.7 µM 101% | [8]; at 11.0 µM 99% | [8]; at 33.0 µM 99% | [8]; at 100.0 µM 99% | [9]; [16] 73% | [9]; [17] 100% | [10]; at 1.2 µM 98% | [10]; at 3.7 µM 101% | [10]; [16] 101% | [10]; at 11.0 µM 99% | [10]; at 33.0 µM 100% | [10]; [17] 98% | [10]; at 100.0 µM 99% | [11]; at 1.2 µM 96% | [11]; at 3.7 µM 101% | [11]; at 11.0 µM 100% | [11]; at 33.0 µM 97% | [11]; at 100.0 µM 99% | [12]; at 1.2 µM 92% | [12]; at 3.7 µM 102% | [12]; at 11.0 µM 99% | [12]; at 33.0 µM 99% | [12]; at 100.0 µM 99% | [13]; at 50.0 µM 92.7% | [14]; at 1.2 µM 85% | [14]; at 3.7 µM 99% | [14]; at 11.0 µM 99% | [14]; at 33.0 µM 93% | [14]; at 100.0 µM 99%
inactive: [4]; [16] 15% | [4]; [17] 51% | [5]; [16] 44% | [5]; [17] 42% | [8]; at 1.2 µM 63% | [13]; [16] 22% | [13]; [17] 42%

CC(=O)c1ccc(NCN2C(=O)c3ccccc3C2=O)cc1
inactive: [1]; at 1.2 µM -31% | [1]; at 3.7 µM -8% | [1]; at 11.0 µM 28% | [2]; at 1.2 µM -51% | [2]; at 3.7 µM -41% | [2]; at 11.0 µM -36% | [2]; at 33.0 µM 66% | [3]; at 1.2 µM -17% | [3]; at 3.7 µM -32% | [3]; at 11.0 µM 6% | [4]; at 1.2 µM -20% | [4]; at 3.7 µM -12% | [4]; [16] 42% | [4]; at 11.0 µM 55% | [5]; at 1.2 µM -8% | [5]; at 3.7 µM -30% | [5]; [16] 51% | [5]; at 11.0 µM 16% | [6]; at 1.2 µM -50% | [6]; at 3.7 µM -39% | [6]; at 11.0 µM -19% | [6]; at 33.0 µM 66% | [8]; at 1.2 µM -19% | [8]; at 3.7 µM -32% | [8]; at 11.0 µM -31% | [8]; at 33.0 µM 53% | [9]; [16] 48% | [9]; [17] 35% | [10]; at 1.2 µM -15% | [10]; at 3.7 µM -2% | [10]; [16] 34% | [10]; at 11.0 µM 22% | [10]; [17] 42% | [15]; at 1.2 µM -49% | [15]; at 3.7 µM -36% | [15]; at 11.0 µM -15% | [15]; at 33.0 µM 64% | [11]; at 1.2 µM -44% | [11]; at 3.7 µM -48% | [11]; at 11.0 µM 6% | [11]; at 33.0 µM 68% | [12]; at 1.2 µM -25% | [12]; at 3.7 µM -28% | [12]; at 11.0 µM -13% | [13]; [16] 36% | [14]; at 1.2 µM -36% | [14]; at 3.7 µM -21% | [14]; at 11.0 µM 47%
active: [1]; at 33.0 µM 84% | [1]; at 100.0 µM 92% | [2]; at 100.0 µM 89% | [3]; at 33.0 µM 70% | [3]; at 100.0 µM 90% | [4]; at 33.0 µM 85% | [4]; [17] 99% | [4]; at 50.0 µM 82.7% | [4]; at 100.0 µM 89% | [5]; at 33.0 µM 81% | [5]; [17] 99% | [5]; at 50.0 µM 84.5% | [5]; at 100.0 µM 91% | [6]; at 100.0 µM 93% | [8]; at 100.0 µM 82% | [10]; at 33.0 µM 79% | [10]; at 100.0 µM 91% | [15]; at 100.0 µM 89% | [11]; at 100.0 µM 83% | [12]; at 33.0 µM 73% | [12]; at 100.0 µM 86% | [13]; [17] 99% | [13]; at 50.0 µM 85.8% | [14]; at 33.0 µM 90% | [14]; at 100.0 µM 92%

Clc1ccc(C(c2ccc(Cl)cc2)N2CCNCC2)cc1
active: [1]; at 100.0 µM 98% | [2]; at 100.0 µM 98% | [4]; [17] 95% | [4]; at 50.0 µM 92% | [4]; at 100.0 µM 97% | [5]; [16] 70% | [5]; [17] 96% | [5]; at 50.0 µM 93%
inactive: [1]; at 1.2 µM 2% | [1]; at 3.7 µM -3% | [1]; at 11.0 µM -1% | [1]; at 33.0 µM 46% | [2]; at 1.2 µM 5% | [2]; at 3.7 µM 6% | [2]; at 11.0 µM 3% | [2]; at 33.0 µM 29% | [3]; at 1.2 µM 1% | [3]; at 3.7 µM 5% | [3]; at 11.0 µM 5% | [3]; at 33.0 µM 3% | [3]; at 100.0 µM -1% | [4]; at 1.2 µM -3% | [4]; at 3.7 µM -1% | [4]; [16] 38% | [4]; at 11.0 µM 6% | [4]; at 33.0 µM 67% | [5]; at 1.2 µM -19% | [5]; at 3.7 µM -19% | [5]; at 11.0 µM -10% | [5]; at 33.0 µM 49%
